Source: PubChem
hcDAF12 agonist: activates DAF-12 receptor from parasite H. contortus | AID 652067 | 370,000 tested, 1.4% active | HEK293 hcDAF-12 lit1-tk-luc reporter, luminescence; 0% DMSO, 100% Δ7-dafachronic acid | activation, % at 6.8 µM;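 active means activation above the mean of all tested compounds plus 3 SD, cut at about 5.5% in these data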;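 further: 100% = response to 3 µM Δ7-dafachronic acid high control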
ssDAF12 agonist: S. stercoralis DAF-12 activation, primary screen | HEK293 ssDAF-12/GRIP1 lit1-tk-luc reporter, luminescence; % of 3 µM dafachronic acid response | 370,000 tested, 1% active | activation, % at 6.8 µM;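 active means activation above the mean over all tested compounds plus 3 SD, cut at about 0.9% in these data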;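 further: 0% = DMSO-only wells and 100% = 3 µM delta7-dafachronic acid wells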
DAX1 inh-1: inhibitors of human orphan nuclear receptor DAX1 (NR0B1); P51843; HEK293 Gal4-DAX1 luciferase reporter, luminescence; inhibition, % at 6.75 µM; 340,000 tested, 0.99% active; AID 504766;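 active means inhibition above the mean over all tested compounds plus 3 SD, cut at about 4.2% in these data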;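 further: 0% = DAX1-transfected cells with DMSO and 100% = empty-vector control cells with DMSO; inhibition shows as a rise in luminescence from relieved DAX1 repression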
Target sequence (P51843 207-470 limits assumed): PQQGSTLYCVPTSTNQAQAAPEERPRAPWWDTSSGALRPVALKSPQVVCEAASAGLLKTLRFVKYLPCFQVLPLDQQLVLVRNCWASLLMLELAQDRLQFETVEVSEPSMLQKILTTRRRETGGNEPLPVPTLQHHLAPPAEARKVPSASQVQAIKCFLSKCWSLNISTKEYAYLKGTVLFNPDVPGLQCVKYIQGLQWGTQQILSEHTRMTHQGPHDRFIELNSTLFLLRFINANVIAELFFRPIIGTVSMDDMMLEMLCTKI
DAX1 inh-2: inhibitors of DAX1 repression of SF-1 activated StAR promoter. inhibition, % at 6.8 µM. 370,000 tested, 1.1% active. AID 652010. HEK293T StAR-luciferase reporter, SF-1/DAX-1 repression relief;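 active means inhibition above the mean over all tested compounds plus 3 SD, cut at about 3.6% in these data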;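 further: 0% = DAX-1 cells with DMSO and 100% = cells lacking DAX-1 with DMSO; higher inhibition means more luminescence from relief of DAX-1 repression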
hgDAF12 agonist: agonists of H. glycines DAF-12 nuclear receptor | HEK293 GAL4-hgDAF12 UAS-luciferase reporter, agonist luminescence; normalized to butyrate control | activation, % at 6.8 µM | 370,000 tested, 1.8% active;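 active means activation above a cutoff set at the mean of all screened compounds plus 3 SD, cut at about 10% in these data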;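 further: 0% = DMSO wells and 100% = sodium butyrate wells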
DAX1 inh confirm: confirmation of human DAX1 (NR0B1) inhibitors; shares compounds with DAX1 inh-2; HEK293T StAR-promoter luciferase reporter, SF-1/DAX-1 repression; inhibition, % at 6.8 µM; 2,400 tested, 87% active; AID 652134;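 active means inhibition above the average of every tested compound plus 3 SD, cut at about 3.8% in these data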;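 further: 0% = DAX-1 cells with DMSO and 100% = no DAX-1 control cells with DMSO; active compounds raise luminescence by relieving repression of the StAR reporter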
SF1 mutant ctr: counter-screen for DAX1 inhibitors: nonselective inhibitors with SF-1 AF2 mutant; HEK293 StAR-luciferase, luminescence; shares compounds with DAX1 inh-2; inhibition, % at 6.8 µM; 2,400 tested, 78% active;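 active means inhibition above the mean of all tested compounds plus 3 SD, cut at about 3% in these data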;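 further: 0% = DAX-1 transfected cells with DMSO and 100% = cells without DAX-1 with DMSO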
LXRb hcDAF ctr: activates human LXR-beta, counter-screen for hcDAF-12 agonists; shares compounds with hcDAF12 agonist; HEK293 Gal4-LXR tk-luc reporter, luminescence, 24 h; normalized: DMSO 0%, positive control 100%; activation, % at 6.8 µM; 3,400 tested, under 10 active;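 active means mean percent activation of the reporter above a cutoff set as the average over tested compounds plus their standard deviation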
Target sequence (P55055 whole entry, looked up, the tested form may be a part): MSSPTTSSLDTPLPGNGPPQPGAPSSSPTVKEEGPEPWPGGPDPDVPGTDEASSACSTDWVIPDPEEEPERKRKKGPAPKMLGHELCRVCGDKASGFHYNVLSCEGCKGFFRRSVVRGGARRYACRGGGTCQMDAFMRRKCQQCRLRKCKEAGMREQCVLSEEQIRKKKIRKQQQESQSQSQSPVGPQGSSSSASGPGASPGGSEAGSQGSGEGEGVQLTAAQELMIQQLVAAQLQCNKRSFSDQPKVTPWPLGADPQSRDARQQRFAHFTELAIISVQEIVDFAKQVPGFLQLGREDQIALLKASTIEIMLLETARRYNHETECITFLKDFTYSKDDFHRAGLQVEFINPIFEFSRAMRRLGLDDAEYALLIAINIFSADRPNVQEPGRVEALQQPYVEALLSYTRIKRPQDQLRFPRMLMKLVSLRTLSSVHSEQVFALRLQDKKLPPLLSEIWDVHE
hcDAF12 ag: hcDAF-12 agonism, confirmation assay. shares compounds with hcDAF12 agonist. 3,400 tested, 61% active. HEK293 hcDAF-12 lit1-tk-luc reporter, luminescence; % of Δ7-dafachronic acid response. activation, % at 6.8 µM;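 active means mean activation across triplicate tests above the threshold derived from the earlier primary screen, cut at about 5.5% in these data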;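 further: 0% = DMSO only wells and 100% = 3 µM Δ7-dafachronic acid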
hgDAF12 conf: confirmation of H. glycines DAF-12 agonists; shares compounds with hgDAF12 agonist; activation, % at 6.8 µM; 3,300 tested, 80% active; HEK293 GAL4-hgDAF12 luciferase reporter, agonist mode; percent of butyrate response;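 active means mean activation over triplicate wells above the hit cutoff derived from the earlier primary screen, cut at about 11% in these data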;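 further: 0% = DMSO low control and 100% = 2 mM sodium butyrate high control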
LXR ag 2: counter-screen for DAF-12 agonists: agonists of human LXR-beta; shares compounds with hgDAF12 agonist; HEK293 Gal4-LXR luciferase reporter, 24 h; activation, % at 6.8 µM; 3,300 tested, under 10 active; AID 743051;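 active means mean activation of the triplicate above a set limit carried over from the primary screen, none filed active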
Starred values were filed as active, the others as inactive; nt = not tested or not shown; + = active, no number. Hits are enriched below; roughly 4.1% of the tested compounds scored in any of these assays.

SMILES | hcDAF12 agonist | ssDAF12 agonist | DAX1 inh-1 | DAX1 inh-2 | hgDAF12 agonist | DAX1 inh confirm | SF1 mutant ctr | LXRb hcDAF ctr | hcDAF12 ag | hgDAF12 conf | LXR ag 2
COC(=O)C1=C(C)N(Cc2ccccc2C(F)(F)F)C(=NCc2cc(OC)c(OC)c(OC)c2)NC1c1cccc(F)c1 (stereo unspecified) | -1.1 | -1.1 | nt | -0.5 | -0.4 | nt | nt | nt | nt | nt | nt
c1ccc2sc(-n3cc(C4CCCCC4)nn3)nc2c1 | 6.6* | 1.3* | nt | 9.2* | 26.2* | 15.4* | 8.7* | 1.3 | 5.9* | 25.0* | 0.9
Cc1ncc(C(=O)Nc2ccccc2)[nH]1 | 4.4 | 0.7 | 2.8 | 4.7* | 20.8* | 11.1* | 6.9* | nt | nt | 12.8* | 0.4
CCN(CC)C(=O)CNc1nnnn1-c1ccccc1 | 0.7 | 0.1 | nt | 0.2 | 2.3 | nt | nt | nt | nt | nt | nt
COC(=O)[C@H]1[C@H]2C[C@@H]3c4[nH]c5cc(OC)ccc5c4CCN3C[C@H]2C[C@@H](OC(=O)c2cc(OC)c(OC)c(OC)c2)[C@@H]1OC | -1.1 | -0.9 | 0.0 | -0.1 | -3.9 | nt | nt | nt | nt | nt | nt
CC(=O)Oc1ccc(C(=O)NCCc2ccccc2)cc1 | 3.7 | 0.6 | 0.6 | 7.2* | 15.5* | 12.4* | 5.3* | nt | nt | 14.4* | 0.6
CCc1ccc(CNCCNC(=O)c2ccco2)cc1 | 1.6 | 0.4 | -0.2 | 5.8* | 14.9* | 4.9* | 2.9* | nt | nt | 0.9 | 0.1
COc1ccc(-c2nc3ccccc3s2)cc1NC(C)=O | 9.6* | 0.4 | 2.0 | 8.9* | 19.1* | 8.2* | 4.0* | 0.9 | 7.8* | 16.3* | 0.7
O=C(O)CC(NC(=O)C12CC3CC(CC(C3)C1)C2)c1cccc([N+](=O)[O-])c1 (stereo unspecified) | -1.2 | -1.2 | 0.8 | -0.1 | -1.1 | nt | nt | nt | nt | nt | nt
CO[C@H]([C@H](C)/C=C/N(C)C=O)[C@@H](C)C(=O)CC[C@H](C)[C@H](O)[C@H](C)[C@H]1OC(=O)/C=C/C(C)=C/C[C@H](O)C[C@@H]2C=CC[C@@H](C[C@H](OC)C(C)(O)[C@@H](OC)C[C@@H](OC)[C@@H]1C)O2 (stereo partly specified) | -2.6 | -1.4 | nt | nt | -8.9 | nt | nt | nt | nt | nt | nt
O=S1(=O)c2ccc(N3CCSCC3)cc2Oc2ccccc2CN1Cc1cn(Cc2cccc(F)c2)nn1 | -1.3 | -1.7 | nt | 0.0 | -2.9 | nt | nt | nt | nt | nt | nt
Cc1nnc(-c2ccccc2)o1 | -0.1 | -0.8 | 0.6 | 0.1 | 0.6 | nt | nt | nt | nt | nt | nt
CCn1c(C)cc(C=C2C(=O)c3ccccc3C2=O)c1C | 16.6* | 4.4* | 0.8 | 5.6* | 18.2* | 15.1* | 8.0* | 2.2 | 14.6* | 15.1* | 1.3
COc1ccc(Cl)c(-c2cc(C(=O)Nc3ccccc3)[nH]n2)c1 | 6.5* | -0.1 | nt | 7.0* | 17.9* | 6.7* | 5.2* | nt | nt | 18.6* | 0.8
Cc1ccc(C(=O)CSc2cc(C)[nH]c(=O)n2)cc1 | 3.2 | 0.4 | 5.0* | 11.8* | 14.6* | 11.4* | 8.3* | nt | nt | 15.7* | 0.6
Cc1ccc(NC(=S)N2CCC(c3ccccc3)C2)c(Cl)c1 (stereo unspecified) | 5.0 | 1.1* | 0.4 | 5.1* | 18.8* | 10.9* | 4.8* | nt | nt | 12.7* | 0.8
CCN1CCCC1CNS(=O)(=O)c1cccc(C(F)(F)F)c1 (stereo unspecified) | 0.6 | -1.5 | -0.5 | 0.7 | 3.0 | nt | nt | nt | nt | nt | nt
Clc1ccc(OCc2cc(-c3ccccc3)no2)c(Cl)c1 | 7.2* | 0.9* | -0.7 | 7.5* | 14.6* | 9.3* | 1.2 | 1.6 | 10.0* | 6.5 | 0.9
COc1ccc(-c2ccc(C(=O)Nc3ccccc3)c3occc23)c(C)c1 | 1.6 | 0.0 | nt | 6.7* | 20.0* | 10.4* | 4.2* | nt | nt | 11.1* | 1.0
CCn1c(COc2ccc(C)cc2)nnc1SCC(=O)Nc1ccc(C(=O)OC)cc1 | 0.6 | -1.7 | nt | -1.8 | 2.8 | nt | nt | nt | nt | nt | nt
Cc1nc2ccc(-c3nc4ccccc4[nH]3)cc2[nH]1 | 8.3* | 0.4 | 0.1 | 5.6* | 19.2* | 12.1* | 6.4* | 1.4 | 8.1* | 19.1* | 0.8
O=C(Nc1nc2ccccc2[nH]1)NC1CCCCC1 | 5.8* | 0.6 | -0.2 | 16.4* | 15.8* | 17.6* | 9.7* | nt | nt | 21.1* | 1.1
CCOC(=O)C1(C)CCCN1C(=O)c1c(F)cccc1F (stereo unspecified) | 2.2 | -1.7 | nt | 0.3 | 5.5 | nt | nt | nt | nt | nt | nt
Cc1cc(Nc2ccc(F)c(Cl)c2)n2nc(C)nc2n1 | -1.0 | -1.3 | 0.0 | -0.9 | -3.0 | nt | nt | nt | nt | nt | nt
CSc1ccccc1NC(=O)CN(C)Cc1ccc(Br)cc1 | -1.3 | -1.4 | 0.3 | -1.0 | -1.5 | nt | nt | nt | nt | nt | nt
SMILES | hcDAF12 agonist | ssDAF12 agonist | DAX1 inh-1 | DAX1 inh-2 | hgDAF12 agonist | DAX1 inh confirm | SF1 mutant ctr | LXRb hcDAF ctr | hcDAF12 ag | hgDAF12 conf | LXR ag 2
Cc1cc(/C=C(\C#N)C(=O)Nc2ccccc2F)c(C)[nH]1 | 5.1 | 0.2 | 2.2 | 12.2* | 16.6* | 15.4* | 5.5* | nt | nt | 15.6* | 0.8
CC1=CC(c2ccccc2)=Nc2ccc(C)cc2N1 | 13.2* | 3.5* | 0.1 | 5.9* | 19.1* | 15.4* | 8.7* | 1.8 | 9.6* | 19.5* | 1.1
CCCCNS(=O)(=O)CC1NCc2ccccc21 (stereo unspecified) | 0.3 | -0.6 | nt | -0.8 | 2.6 | nt | nt | nt | nt | nt | nt
CC(=O)OCC(=O)N1N=C(c2ccc3ccccc3c2)CC1c1ccccc1 (stereo unspecified) | -1.8 | -2.1 | -0.9 | 0.5 | -0.2 | nt | nt | nt | nt | nt | nt
COc1cccc(/C=N/NC(=O)CNC(=O)COc2ccccc2)c1O | -1.4 | -0.5 | -0.6 | -1.0 | -3.6 | nt | nt | nt | nt | nt | nt
Cc1ccc2nc(C)/c(=N\O)c(C)nc2c1 | 10.0* | 0.6 | -1.3 | 5.3* | 14.6* | 5.3* | 3.2* | 0.2 | 4.9 | 5.2 | 0.5
CCOC(=O)[C@@]12CCCC3=C1N(CCC3)C(=O)[C@H]2CC(=O)NCCCN1CCCC1=O | 0.2 | -1.3 | nt | -0.6 | 1.9 | nt | nt | nt | nt | nt | nt
COc1ccc(C(=O)N/N=C/c2ccccn2)cc1 | 1.4 | -0.5 | 0.2 | 4.5* | 13.5* | 6.6* | 4.1* | nt | nt | 12.9* | 0.5
O=C1c2ccccc2C(c2nnnn2Cc2ccccc2)N1CCc1ccc(O)cc1 (stereo unspecified) | 0.1 | -0.5 | nt | 2.5 | 2.1 | nt | nt | nt | nt | nt | nt
COc1cc2cnc(-c3ccsc3)cc2cc1OC | 2.1 | -0.4 | 1.4 | -0.1 | 1.1 | nt | nt | nt | nt | nt | nt
CC(=O)N(c1ccccc1)c1nnc(-c2cnc(C)cn2)s1 | 5.5 | -0.4 | 2.5 | 8.4* | 14.1* | 9.5* | 9.2* | nt | nt | 10.8* | 0.5
